# Source: PubChem BioAssay (NCI)
# Compounds without any hit were thinned out: in the full panel of roughly 79,000, 15% have a hit. A number with no mark means an inactive call. Activity calls are given as the source filed them. Rule as the data show it: active = growth inhibition above about 70%; inactive = the rest.
# Legend:
# [1] = NCI Yeast Anticancer Drug Screen. Data for the rad50 strain (AID 155);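 also: 0% = growth of vehicle-only cultures of the same strain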; conditions: S. cerevisiae rad50 strain growth inhibition, active compounds read high
# Outline: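 Compounds were tested on a yeast strain with an engineered DNA damage repair alteration; the reported value is growth inhibition normalised to vehicle treatment.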
# [2] = NCI Yeast Anticancer Drug Screen. Data for the mec2-1 strain (AID 157); conditions: S. cerevisiae mec2-1 strain, active compounds read high
# Outline: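 Test agents were screened against the mec2-1 yeast strain, with defined DNA repair or cell cycle alteration. Growth was scored as inhibition against vehicle-only controls.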
# [3] = NCI Yeast Anticancer Drug Screen. Data for the sgs1 mgt1 strain (AID 161);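 also: 0% = growth of cultures given vehicle only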; conditions: S. cerevisiae sgs1 mgt1 strain, active compounds read high
# Outline: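 Inhibition of yeast growth, normalised to vehicle-treated controls, is reported for a strain bearing genetic alterations in DNA damage repair.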
# [4] = NCI Yeast Anticancer Drug Screen. Data for the cln2 rad14 strain (AID 165);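 also: 0% = growth equal to vehicle treated cultures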; conditions: S. cerevisiae cln2 rad14 strain, active compounds read high
# Outline: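 Growth of compound-exposed yeast (cln2 rad14 genotype) measured and expressed as inhibition relative to vehicle.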
# [5] = NCI Yeast Anticancer Drug Screen. Data for the bub3 strain (AID 167); conditions: S. cerevisiae bub3 mutant strain, active compounds read high
# Outline: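 Growth of a checkpoint-deficient yeast mutant is measured after compound exposure. Values represent inhibition relative to vehicle.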
# [6] = NCI Yeast Anticancer Drug Screen. Data for the mlh1 rad18 strain (AID 175); conditions: S. cerevisiae mlh1 rad18 strain growth inhibition, active compounds read high
# Outline: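 In this whole-cell yeast screen, a strain with altered DNA damage repair is challenged with compound, and its growth is measured against matched vehicle-treated controls.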
# [7] = at 5.0 µM (retest, dose inferred, filed as 0.5)
# [8] = at 50.0 µM (retest, dose inferred, filed as 5.0)
SMILES,"growth inhibition [1, 7]","growth inhibition [1, 8]",growth inhibition ([1]; at 50.0 µM),"growth inhibition [2, 7]","growth inhibition [2, 8]",growth inhibition ([2]; at 50.0 µM),"growth inhibition [3, 7]","growth inhibition [3, 8]",growth inhibition ([3]; at 50.0 µM),"growth inhibition [4, 7]","growth inhibition [4, 8]",growth inhibition ([4]; at 50.0 µM),"growth inhibition [5, 7]","growth inhibition [5, 8]",growth inhibition ([5]; at 50.0 µM),"growth inhibition [6, 7]","growth inhibition [6, 8]",growth inhibition ([6]; at 50.0 µM)
Cc1ccc(NC(=O)Oc2ccc(OC(=O)Cc3ccccc3)cc2)cc1NC(=O)Oc1ccc(OC(=O)Cc2ccccc2)cc1,10%,97% (active),99.2% (active),43%,94% (active),99.4% (active),2%,89% (active),99.2% (active),10%,93% (active),98.2% (active),15%,98% (active),99% (active),2%,98% (active),99.1% (active)
CN(C)C(=S)SN(C)C(=O)Nc1ccccc1,-5%,96% (active),70.3% (active),-7%,96% (active),73% (active),-6%,96% (active),94% (active),-13%,95% (active),-9%,-4%,95% (active),92.2% (active),-3%,96% (active),86.1% (active)
N#C/C(=C/c1ccc([N+](=O)[O-])o1)c1ccccc1,-6%,-7%,75.8% (active),-19%,-7%,-20.1%,-6%,-1%,27.9%,12%,23%,32.8%,-4%,-2%,-13.7%,-21%,21%,5.9%
Cc1ccc(-c2c3nc(c(-c4ccc(C)cc4)c4ccc([nH]4)c(-c4ccc(C)cc4)c4nc(c(-c5ccncc5)c5ccc2[nH]5)C=C4)C=C3)cc1.Cc1ccc(-c2c3nc(c(-c4ccc(C)cc4)c4ccc([nH]4)c(-c4ccc(C)cc4)c4nc(c(-c5ccncc5)c5ccc2[nH]5)C=C4)C=C3)cc1.O=S(=O)([O-])C(F)(F)F.[Pt+2].c1ccc([PH+](CCC[PH+](c2ccccc2)c2ccccc2)c2ccccc2)cc1,19%,62%,48.8%,13%,42%,36.8%,13%,71% (active),50.4%,3%,45%,-44.6%,10%,63%,38.8%,14%,60%,68.5%
CC1C2CC(C(S(=O)(=O)N3CCOCC3)/C2=N\O)C1(C)C (configuration not stated),-4%,-14%,88.2% (active),-12%,-31%,92.2% (active),-4%,-4%,86.5% (active),-20%,20%,89.2% (active),0%,-19%,89.9% (active),16%,-18%,83.2% (active)
COC(=O)CCC(=O)c1ccc2c(c1)CC1(Cc3ccccc3C1)C2,20%,29%,14.4%,24%,21%,3.85%,24%,46%,15.3%,14%,8%,17.6%,25%,44%,41.4%,29%,30%,12.1%
CCCCCCOC(=O)Nc1ccc(S(=O)(=O)N2CCCCC2)cc1,-7%,47%,35.5%,-9%,56%,28.1%,7%,66%,50.5%,-87%,44%,7.35%,-10%,41%,73.8% (active),-1%,46%,52.5%
CCN(CCN1C(=O)C2CCCCC2C1=O)c1ccc(N=O)c(C)c1 (configuration not stated),71% (active),97% (active),98.8% (active),66%,99% (active),98.8% (active),28%,99% (active),97.9% (active),23%,96% (active),88.6% (active),48%,98% (active),99.1% (active),72% (active),97% (active),97.5% (active)
CC(=O)OCCCCCCCCCCCCCCO,-1%,98% (active),50%,0%,99% (active),-15.1%,-4%,99% (active),-1.2%,-3%,98% (active),-33.1%,1%,99% (active),43%,-2%,98% (active),4.25%
C[N+](C)(C)CC(=O)N/N=C(\C(=O)NC1=C(Cl)C(=O)c2ccccc2C1=O)C(C#N)c1nc(-c2ccc([N+](=O)[O-])cc2)cs1 (configuration not stated),27%,98% (active),76% (active),6%,97% (active),56.6%,11%,97% (active),60.3%,13%,91% (active),50.6%,-23%,97% (active),75.2% (active),13%,97% (active),78.7% (active)
COC(=O)/C=C1/OC(c2ccccc2)=C(C)C1=O,6%,6%,30.7%,18%,18%,30.7%,14%,14%,48.9%,-6%,-6%,-7.85%,0%,0%,5.8%,8%,8%,42.6%
CN1C/C(=C\c2ccc(Cl)cc2)C(=O)/C(=C/c2ccc(Cl)cc2)C1,78% (active),98% (active),87.2% (active),73% (active),99% (active),88.5% (active),79% (active),99% (active),91% (active),78% (active),97% (active),88% (active),84% (active),97% (active),87.8% (active),83% (active),98% (active),85.2% (active)
Cc1cc(C)c(O)c(C2CC3CCC2(C)C3(C)C)c1 (configuration not stated),2%,87% (active),95.6% (active),1%,92% (active),95% (active),5%,91% (active),95.8% (active),4%,91% (active),95.2% (active),7%,92% (active),96.5% (active),-1%,94% (active),95.5% (active)
CN(C)/N=C\C1CC=CCC1 (configuration not stated),-148%,-148%,25.2%,-46%,-51%,5.35%,-58%,-61%,30.9%,-58%,-70%,82.9% (active),-71%,-80%,21.8%,-141%,-120%,38%
Cc1ccc(/C=C2\CCCC(CN(C)C)C2=O)cc1 (configuration not stated),-12%,95% (active),61.5%,-4%,99% (active),62.5%,-16%,96% (active),78.5% (active),6%,97% (active),41.4%,-31%,99% (active),49.3%,-13%,96% (active),52.4%
COc1ccc2nc3cccc([N+](=O)[O-])c3c(NCCN(C)C)c2c1,86% (active),95% (active),80% (active),95% (active),98% (active),88.5% (active),87% (active),74% (active),84.5% (active),92% (active),97% (active),83% (active),36%,96% (active),82.2% (active),92% (active),97% (active),79.6% (active)
CCNC(=S)NC1CCCCCCCCCCC1,99% (active),100% (active),87.8% (active),99% (active),99% (active),75.3% (active),26%,88% (active),87.2% (active),51%,59%,20.8%,40%,81% (active),82.9% (active),100% (active),100% (active),69.2%
O=C1CN(Cc2ccc(Cl)cc2)CC(=O)N2Cc3ccccc3CN12,4%,-3%,-16.2%,-4%,-6%,-13.8%,4%,-13%,-13.2%,-2%,1%,5.1%,6%,6%,64.2%,-4%,-3%,-11%
C[Si](C)(CCC(=O)O)O[Si](C)(C)CCC(=O)O,-6%,91% (active),99.5% (active),-4%,92% (active),99.7% (active),-6%,91% (active),99.5% (active),-1%,59%,98.2% (active),-9%,99% (active),99.5% (active),-1%,68%,99.2% (active)
